The full list was thinned out, with hits kept by preference.
Pf Dd2 inh: Plasmodium falciparum Dd2 growth inhibition | P. falciparum Dd2 growth, SYBR Green, 72 h | Potency, µM (top dose mostly 28.9 µM), for the others: top-dose activity, negative = inhibition, actives largely listed as inhibitors | 120,000 tested, 4.3% active | AID 1347417; active means well fitted inhibition curve with a large enough effect;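 further: plate controls were DMSO vehicle for no effect and reference drug for full effect; nearly all actives have a fitted effect of over 65% in size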
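Readout: SYBR Green fluorescence, 485 nm excitation, 535 nm emission, after ~16 h lysis at 37C. Before that, Dd2-infected red cells (2.5% hematocrit) grew 72 h with compound, 29 uM top final concentration.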
Starred values were filed as active, the others as inactive; i = inactive; ! = not confirmed by another sample; [ ] = remark or other dose. Potency means the concentration at half of the fitted maximal effect.

SMILES	Pf Dd2 inh
Cc1cc(C)n(C)c(=O)c1C(=O)N1CCC2(CC1)CNC(C(=O)O)C2 (stereo not given)	-6.5%
CN1C(=O)CS(=O)C12CCN(C(=O)C1(c3ccccc3)CC1)CC2 (stereo not given)	12.7%
CCOc1ccccc1CN1CCC2(CCN(C(=O)Cc3ccccn3)CC2)Oc2ccccc21	11.2µM*!
COCC(=O)N[C@@H]1CN(Cc2ccc(C#N)cc2)C[C@H]1CO	-14.3%
COc1cc(C2c3c(-c4cc(C)ccc4O)n[nH]c3C(=O)N2CCCO)ccc1OCCC(C)C (stereo not given)	3.16µM*
OC[C@@H]1O[C@H](CN(Cc2cccc(Cl)c2)Cc2cccc(Cl)c2)C(N2CCOCC2)[C@@H]1O (stereo not given in full)	i
COc1ccc2[nH]c(C[C@@H]3C[C@@H](C(C)C)[C@H](CNC4CCN(C(C)=O)CC4)C=C3C)nc2n1	i
CCCN1CCN(CCCNC(=O)Cn2nc(C)n3c(cc4c(OC)cccc43)c2=O)CC1	-4.2%
CN(C(=O)c1ccc(F)cc1)C1CCOc2ccccc21 (stereo not given)	i
COCCNC(=O)c1nc2c(o1)CCN(Cc1ccc(OC)cc1)CC2	-15.9%[44.1 µM]
CC(=O)N[C@@H]1CN(C(=O)C2(c3ccccc3)CC2)C[C@H]1CO	21.2%
CCCC(O)c1nc2ccccc2n1CCCOc1ccc(Cl)cc1 (stereo not given)	5.01µM*
Cc1nccn1CCCC(=O)N1CC[C@](C)(O)[C@H](C)C1	10.3%
COc1cccc(NC(=O)c2ccc3c(c2)C(O)CCCCCN3C)c1 (stereo not given)	-9.3%
Cc1ccc2nc(-c3cccc(Cl)c3)c(Nc3ccc4c(c3)OCO4)n2c1	-6.6%
COC(=O)[C@@H]1Cc2c([nH]c3ccccc23)[C@H]2C[C@@H](N3CCCCC3)C[C@@H](c3ccccc3F)N21	3.98µM*
COc1cccc(CN2C[C@@H](F)[C@@H](OCc3nc4ccccc4o3)C2)n1	i
CNC(=O)c1cn2c(n1)CN([S+](=O)([O-])c1c(C)noc1C)CC2	43.6%
COc1cncc(Nc2ncc(-c3cccnc3)c3c2OCC3)c1	-12.0%[44.1 µM]
NC(=O)[C@@H]1CN(C2CCSCC2)C[C@H]1COc1ccncc1	0.7%
O=C(Nc1ccc(-c2nnc3n2CCCC3)cc1)C1CCCCC1	-27.4%
Cc1ccc(N2C(=O)CSC23C(=O)N(CC(=O)Nc2ccccc2F)c2ccccc23)cc1C (stereo not given)	11.2µM*
COc1cc2c(cc1OC)C(CNC(=O)c1ccccc1C)N(C(=O)Nc1cccc(C)c1)CC2 (stereo not given)	i
COc1cc(-c2nc(-c3c(C)noc3C)cc3cc(C)oc23)ccn1	11.2µM*
CCOc1cc(=O)n2c(c1C(=O)Nc1ccc(Cl)cc1C)CCCC2	43.3%
SMILES	Pf Dd2 inh
Cc1ccc(S(=O)(=O)Nc2ccc(C)n(CC(=O)Nc3cccc(C)c3C)c2=O)cc1	-0.3%
CCN1C(=O)CN(C(=O)c2ccc(OC)nc2)CC12CCOCC2	-3.9%
Cn1cc(-c2ccc(F)cc2)c2nc(CO)cn2c1=O	0.9%[44.1 µM]
CC(C)N1C[C@H](O)C[C@H]1c1nnc2n1CCN(C(=O)c1ccoc1)C2	-10.7%
CCCOc1ccc(-c2nc3ccc(-c4ccc(OC)c(OC)c4OC)cc3o2)cc1	10µM*
COCCc1noc([C@@H]2CC(F)(F)CN2C(=O)c2ccccc2F)n1	-24.4%
COc1ccc(/C=C/C(=O)Nc2ccc3nc(N4CCCCC4)cc(C)c3c2)cc1OC	3.98µM*
NC(=O)CO[C@@H]1CO[C@H]2[C@@H]1OC[C@@H]2NC(=S)NC1CCCCC1	-10.5%[44.1 µM]
CCc1noc(-c2cccn3c(CNC(=O)c4ccoc4)nnc23)n1	i
O=C(NCc1ccccc1)C1=NO[C@@H]2CN(Cc3ccncc3)C[C@H]12	38.4%[44.1 µM]
CN1CCC(N2CCN(S(=O)(=O)c3ccccc3F)CC2)C1=O (stereo not given)	13.8%
Cc1cnc(C2CC2)n1C1CCN(C(=O)C2CC2)CC1	-11.8%
NS(=O)(=O)CCCC(=O)N1CCC(c2ncc[nH]2)CC1	-16.2%
Cc1cccc(OC[C@H]2C[C@@H](NCc3c(C)noc3C)[C@H](O)[C@@H]2O)n1	-26.3%[44.1 µM]
c1cc2nc(C3CCNC3)[nH]c2cn1 (stereo not given)	i
COc1cccc(-c2cc(C(=O)Nc3cc(OC)c(OC)c(OC)c3)on2)c1	-12.8%[0.594 µM]
CCCN1CCC2(CCN(C(=O)Nc3ccccc3)CC2)Oc2ccccc21	i
O=C(O)CCC(=O)N1CCC2(Cc3ccccc3N(C(=O)C3CCCC3)C2)C1 (stereo not given)	21.5%
COc1ccccc1CN1C(=O)O[C@@H]2CN(c3nc(C)cc(C)n3)C[C@@H]21	-3.2%
COc1ccc(-c2ccnc3nc(C(C)C)nn23)cc1	-22.1%
COCCN1CCCCCC(O)c2cc(C(=O)NCCc3c[nH]c4ccccc34)ccc21 (stereo not given)	5.01µM*
Cn1nc(C(=O)N2CCCOCCNC(=O)CC2)c2ccccc21	8.3%
O=C1NC2(CCCN(C(=O)c3cccnc3)C2)Oc2ccccc21 (stereo not given)	0.4%[44.1 µM]
Cc1nn(Cc2ccccc2)c(C)c1[C@@H]1C=C[C@@H](NC(=O)Nc2cccc(C#N)c2)C1	i
Cc1nn(C)c(C)c1CCCN(C)C(=O)C1CCCN(Cc2cccnc2)CCC(=O)NCC1 (stereo not given)	-26.1%
SMILES	Pf Dd2 inh
Cc1cccc(C(=O)N2CCCCCNC(=O)[C@H]3C[C@H](C(=O)N4CCc5ccccc5C4)C[C@H]32)c1	8.91µM*
CSc1cccc(NC(=O)Cn2nc3c(cc2=O)CCCCC3)c1	i
CC(=O)N1C[C@@H](C(=O)NCCc2c(C)noc2C)[C@H](c2nc(C)no2)C1	-20.1%
CCc1nc2c(c(-c3ccc(Cl)cc3)n1)CN(C(=O)C1CCCC1)CC2	i
COc1ccc(-c2cc(-c3cccc(CO)c3)cn3cncc23)cn1	3.98µM*
O=C(c1ccc(Cl)cc1)N1CC2(CCN(CC3CCCCC3)CC2)Cc2ccccc21	5.62µM*
COc1ccc(CN2CCc3nc(C4CC4)nc(-c4ccc(O)cc4)c3C2)cc1	i
COc1ccc(C(=O)N2CCCC(c3nc(-c4ccccc4)no3)CCNC(=O)CC2)c(OC)n1 (stereo not given)	11.2µM*
COc1ccc(-c2nc(C3CC3)nc3c2CCN(Cc2ccnn2C)CC3)cc1	-1.2%
Cc1ccc(CNS(=O)(=O)c2c(C(=O)N3CCC(C)CC3)c(C)n(C)c2C)cc1	12.2%
COc1ccccc1CNC(=O)c1ccc(CSc2nc3ccncc3n2Cc2ccccc2C)cc1	7.08µM*
